This passage reports binding signal results from article PMC9911399, “Two distinct binding modes provide the RNA-binding protein RbFox with extraordinary sequence specificity”.

The labels stand for the following.
B1: UCCGUGC (DNA:RNA)
RNA: GGGAGACCGGAAUUCAGAUUGUCCUCCGUGCUUAAAUCCCGUCGUAGCCACCA
DNA 1: CAATCTGAATTCCGGTCTCCC
DNA 2: TGGTGGCTACGACGGGATT
B2: UCCUGCU (DNA:RNA)
RNA: B1 RNA with G28U, U29G, G30C, C31U
DNA 1: CAATCTGAATTCCGGTCTCCC
DNA 2: TGGTGGCTACGACGGGATT
B3: GUGCUUG (DNA:RNA)
RNA: B1 RNA with U25G, C26U, C27G, G28C, G30U, C31G
DNA 1: CAATCTGAATTCCGGTCTCCC
DNA 2: TGGTGGCTACGACGGGATT
B4: UGCUUGG (DNA:RNA)
RNA: B1 RNA with C26G, G28U, C31G
DNA 1: CAATCTGAATTCCGGTCTCCC
DNA 2: TGGTGGCTACGACGGGATT
B5: UUGGUGC (DNA:RNA)
RNA: B1 RNA with C26U, C27G
DNA 1: CAATCTGAATTCCGGTCTCCC
DNA 2: TGGTGGCTACGACGGGATT
B6: UGCUUGU (DNA:RNA)
RNA: B1 RNA with C26G, G28U, C31U
DNA 1: CAATCTGAATTCCGGTCTCCC
DNA 2: TGGTGGCTACGACGGGATT
B7: UGAUUGG (DNA:RNA)
RNA: B1 RNA with C26G, C27A, G28U, C31G
DNA 1: CAATCTGAATTCCGGTCTCCC
DNA 2: TGGTGGCTACGACGGGATT
B8: UUGCCCG (DNA:RNA)
RNA: B1 RNA with C26U, C27G, G28C, U29C, G30C, C31G
DNA 1: CAATCTGAATTCCGGTCTCCC
DNA 2: TGGTGGCTACGACGGGATT
B9: UUGCUCG (DNA:RNA)
RNA: B1 RNA with C26U, C27G, G28C, G30C, C31G
DNA 1: CAATCTGAATTCCGGTCTCCC
DNA 2: TGGTGGCTACGACGGGATT
B10: UGCUUAU (DNA:RNA)
RNA: B1 RNA with C26G, G28U, G30A, C31U
DNA 1: CAATCTGAATTCCGGTCTCCC
DNA 2: TGGTGGCTACGACGGGATT
B11: UUGCUCC (DNA:RNA)
RNA: B1 RNA with C26U, C27G, G28C, G30C
DNA 1: CAATCTGAATTCCGGTCTCCC
DNA 2: TGGTGGCTACGACGGGATT
B12: GUCGUGC (DNA:RNA)
RNA: B1 RNA with U25G, C26U
DNA 1: CAATCTGAATTCCGGTCTCCC
DNA 2: TGGTGGCTACGACGGGATT

Numbering of substitutions follows the chain as printed; changes in the protein carry UniProt numbers. The full ranking holds about 16,000 sequences; the median of “ka relative to ugcaugu” is about 0.0091, and the highest 2% start at about 0.032. Many of the other results were omitted from the sample, so the highest values are more common in it than they were.

The target in the experiment is T1, RBFOX1 RRM (Homo sapiens, UniProt Q9NWB1 109-208).
T1 sequence: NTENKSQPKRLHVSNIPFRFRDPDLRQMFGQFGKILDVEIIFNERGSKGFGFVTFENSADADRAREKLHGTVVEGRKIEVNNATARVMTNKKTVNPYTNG
Put plainly: EMSA; HiTS-Eq, 1 nM pool, 10 min; buffer printed only for the single-RNA assays: 10 mM Tris pH 7.5, 150 mM NaCl, 3.4 mM EDTA, 0.001% NP-40, 30 C. The note with it: tags: His6 N-terminal (pET28a); label: 5' 32P. The procedure, abridged: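 A pool of RNA with 7 randomized nucleotides, 5′-radiolabelled and with DNA-annealed flanks, was equilibrated at 1 nM for 10 min in 50 µL with purified RbFox RRM, wild type or mutant, across increasing protein concentrations. Free RNA was separated by 8% native PAGE, excised, reverse-transcribed, barcoded by PCR and sequenced. Relative association constants were obtained from read-count changes of each RNA species versus the control reaction and normalised to the cognate motif.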
For the molecule B1, the binding signal is 0.0168 KA relative to UGCAUGU.
The same measure for B2: 0.0144 KA relative to UGCAUGU.
The same measure for B3: 0.053 KA relative to UGCAUGU; for B4: 0.0481 KA relative to UGCAUGU; for B5: 0.0277 KA relative to UGCAUGU.
Regarding B6, the binding signal is 0.0532 KA relative to UGCAUGU.
The same measure for B7: 0.0223 KA relative to UGCAUGU; for B8: 0.0225 KA relative to UGCAUGU.
The same measure for B9: 0.0477 KA relative to UGCAUGU; for B10: 0.0138 KA relative to UGCAUGU.
In the case of B11, the binding signal was 0.0158 KA relative to UGCAUGU.
For the molecule B12, the binding signal was 0.0206 KA relative to UGCAUGU.
